{"source": "PubChem BioAssay AID489008", "about": "(National Center for Advancing Translational Sciences (NCATS), 2010)", "note": "Inconclusive results are not listed. Calls of active or inactive are those of the source. Calls come from the whole dose curve; as a rule, active = well fitted inhibition curve with a large enough effect; inconclusive = small, poorly fitted or top-dose-only effect; inactive = flat fitted curve, though single readings scatter. Potency is the fitted concentration of half-maximal effect."}
{"molecular_target": "Ferritin light chain (Equus caballus) (UniProt P02791)", "sequence (P02791 2-175 limits assumed)": "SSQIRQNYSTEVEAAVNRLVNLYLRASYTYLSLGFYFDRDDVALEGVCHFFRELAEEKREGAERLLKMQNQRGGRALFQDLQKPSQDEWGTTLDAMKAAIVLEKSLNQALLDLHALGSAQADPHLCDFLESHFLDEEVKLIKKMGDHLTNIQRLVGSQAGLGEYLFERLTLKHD", "assay": "Confirmation Assay for Identification of Novel General Anesthetics; note: nearly all actives have a fitted effect of over 40% in size", "conditions": "apoferritin 1-aminoanthracene fluorescence displacement", "text": "Anesthetic development has remained a largely empirical process. There are growing concerns about the cognitive effects of known general anesthetics and acceleration of the onset of neurodegenerative disease. The compounds' toxicity and multiple specific binding targets in the mammalian brain [4] has made them less attractive as drug leads. In this assay, a GABAergic mimetic model system, apoferritin and a profluorescent 1-aminoanthracene ligand (1-AMA), was used to construct a competitive binding assay for identification of novel general anesthetics. The assay was validated for 1-AMA using other known anesthetics, such as isoflurane (CID:3763) and propofol (CID: 4943), [6]. This particular BioAssay is a confirmation of followup compounds from primary screen AID:485281.\n[1] S.L. Bianchi, T. Tran, C. Liu, S. Lin, Y. Li, J.M. Keller, R.G. Eckenhoff, and M.F. Eckenhoff, Brain and behavior changes in 12-month-old Tg2576 and nontransgenic mice exposed to anesthetics. Neurobiol Aging 29 (2008) 1002-10.\n[2] Z. Xie, Y. Dong, U. Maeda, R.D. Moir, W. Xia, D.J. Culley, G. Crosby, and R.E. Tanzi, The inhalation anesthetic isoflurane induces a vicious cycle of apoptosis and amyloid beta-protein accumulation. J Neurosci 27 (2007) 1247-54.\n[3] P. Honegger, and J.M. Matthieu, Selective toxicity of the general anesthetic propofol for GABAergic neurons in rat brain cell cultures. J Neurosci Res 45 (1996) 631-6.\n[4] M.F. Eckenhoff, K. Chan, and R.G. Eckenhoff, Multiple specific binding targets for inhaled anesthetics in the mammalian brain. J Pharmacol Exp Ther 300 (2002) 172-9.\n[5] C.A. Butts, J. Xi, G. Brannigan, A.A. Saad, S.P. Venkatachalan, R.A. Pearce, M.L. Klein, R.G. Eckenhoff, and I.J. Dmochowski, Identification of a fluorescent general anesthetic, 1-aminoanthracene. Proc Natl Acad Sci U S A 106 (2009) 6501-6.\n[6] W.A. Lea, J. Xi, A. Jadhav, L. Lu, C.P. Austin, A. Simeonov, and R.G. Eckenhoff, A high-throughput approach for identification of novel general anesthetics. PLoS One 4 (2009) e7150.\nSource: NIH Chemical Genomics Center [NCGC]\nAssay Submitter: Roderic Eckenhoff, University of Pennsylvania\nScreening Center PI: Christopher P. Austin, NIH\nProbe Development: NIH Chemical Genomics Center [NCGC]\nThree uL of reagents (free 1-AMA (50% saturated solution of 1-aminoanthracene\nin PBS) in columns 3, 4 as negative control and 1-AMA/apoferritin mixture (10 uM horse-spleen apoferritin in 50% saturated 1-aminoanthracene in PBS) in columns 1, 2, 5-48) was dispensed into 1536-well Greiner black assay plates. Compounds (23 nL) were transferred via Kalypsys pintool equipped with 1,536-pin array (10 nL slotted pins, V&P Scientific, San Diego, CA). Titration of the positive control, propofol, were delivered via pin transfer from separate control plates to the 2nd column of each assay plate. The starting concentration of the control, dissolved in DMSO, was at 160 mM, followed by two-fold dilution points in duplicate, for a total of 16 concentrations. The plates were incubated for 10 min at room temperature, and then read on an EnVision HTS multilabel reader (Perkin-Elmer, Waltham, MA) (end point read, 3 min/plate) using Fura2 BFP excitation filter (380 nm, bandwidth 10 nm) and fluorescein emission filter (535 nm, bandwidth 25 nm) set. A LANCE/DELFIA dichroic mirror with a cutoff wavelength at 400 nm was used to maximize signal accuracy and strength. Vehicle-only plates, with DMSO being pin-transferred to the entire column 5-48 compound area, were inserted uniformly at the beginning and the end of each library in order to monitor for and record any shifts in the background. Activity was computed as the normalized fluorescence response relative to free 1-AMA and 1-AMA/apoferritin complex values. Concentration-effect relationships were derived by using curve fitting algorithms developed in-house (http://ncgc.nih.gov/pub/openhts/). […]"}
{"smiles": "NC(=O)Nc1ccc(Oc2ncc(C(F)(F)F)cc2Cl)cc1", "Potency": "7.08 µM (active)"}
{"smiles": "Cc1ccc(O)c(N=Nc2ccccc2)n1", "Potency": "22.4 µM (active)"}
{"smiles": "CC1CCN(c2nc(-c3ccncc3)nc3ccccc23)CC1", "Potency": "39.8 µM (active)"}
{"smiles": "O=C(CCN1CCN(CCO)CC1)Nc1ccc(C2CCCC2)cc1", "Potency": "31.6 µM (active)"}
{"smiles": "O=C(CC12CC3CC(CC(C3)C1)C2)Nc1nncs1", "Potency": "10 µM (active)"}
{"smiles": "O=C(CCSc1ccccc1)NC(=O)COC(=O)C1CCCCC1", "Potency": "35.5 µM (active)"}
{"smiles": "CCc1ccc(NC(=O)C2(C)Cc3ccccc3C(=O)O2)cc1", "note": "(stereo not given)", "Potency": "31.6 µM (active)"}
{"smiles": "Oc1ccc(C(=S)N2CCCCCC2)cc1", "Potency": "14.1 µM (active)"}
{"smiles": "Nc1nnc(SCC(=O)NC23CC4CC(CC(C4)C2)C3)s1", "Potency": "7.94 µM (active)"}
{"smiles": "O=C(NC1CCCCCC1)c1nnc(Cc2ccc(Cl)cc2)o1", "Potency": "15.8 µM (active)"}
{"smiles": "O=C(COC(=O)CC1CC2CCC1C2)NC(=O)NCc1ccco1", "note": "(stereo not given)", "Potency": "22.4 µM (active)"}
{"smiles": "Cc1ccc(OCc2cc(C(=O)NC3CCc4ccccc43)no2)cn1", "note": "(stereo not given)", "Potency": "17.8 µM (active)"}
{"smiles": "COc1cccc(C(=O)COC(=O)CCC(=O)c2ccccc2)c1", "Potency": "7.94 µM (active)"}
{"smiles": "CCN(CC)CC(=O)Nc1c(C)cc(C(C)(C)C)cc1C", "Potency": "12.6 µM (active)"}
{"smiles": "CC1(C)CC(=O)N(Cc2ccccc2)C(=O)C1", "Potency": "8.91 µM (active)"}
{"smiles": "Cc1ccccc1Nc1cccc2nonc12", "Potency": "20 µM (active)"}
{"smiles": "CCC(CC)C(=O)OCC(=O)NC12CC3CC(CC(C3)C1)C2", "Potency": "10 µM (active)"}
{"smiles": "NCCOc1ccc(C2CCCCC2)cc1", "Potency": "7.94 µM (active)"}
{"smiles": "Cc1ncsc1CCOC(=O)C12CC3CC(CC(C3)C1)C2", "Potency": "15.8 µM (active)"}
{"smiles": "NC(=O)COC(=O)CC12CC3CC(CC(C3)C1)C2", "Potency": "15.8 µM (active)"}
{"smiles": "O=C(CN1CCOCC1)Nc1ccc(C2CCCCC2)cc1", "Potency": "31.6 µM (active)"}
{"smiles": "COc1ccccc1-c1cn(C(C)(C)C)nc1C", "Potency": "14.1 µM (active)"}
{"smiles": "Cc1cccc(Nc2nc(Cl)ncc2F)c1C", "Potency": "28.2 µM (active)"}
{"smiles": "Cc1cccc(S(=O)(=O)NCCc2ccccc2)c1", "Potency": "14.1 µM (active)"}
{"smiles": "O=C(NC1=NCCS1)C12CC3CC(CC(C3)C1)C2", "Potency": "15.8 µM (active)"}
{"smiles": "Fc1ccccc1CSc1nc2ccccc2[nH]1", "Potency": "15.8 µM (active)"}
{"smiles": "Cc1cnc(C(=O)OCC(=O)NC23CC4CC(CC(C4)C2)C3)cn1", "Potency": "14.1 µM (active)"}
{"smiles": "C/C(=N\\O)C(C)(C)Nc1ccc(Br)cc1", "Potency": "8.91 µM (active)"}
{"smiles": "Nc1ccccc1Oc1ccc2ccccc2c1", "Potency": "11.2 µM (active)"}
{"smiles": "Nc1nc(-c2ccc3c(c2)CCCC3)cs1", "Potency": "28.2 µM (active)"}
{"smiles": "Oc1ccc(NCc2ccc(OCc3ccccc3Cl)cc2)cc1", "Potency": "17.8 µM (active)"}
{"smiles": "Oc1ccc(Cc2ncc(C(F)(F)F)cc2Cl)cc1", "Potency": "15.8 µM (active)"}
{"smiles": "COC1CCCCC1Nc1cc(C)cc(C)c1", "note": "(stereo not given)", "Potency": "31.6 µM (active)"}
{"smiles": "CC1CCCC(C)N1C(=O)COc1ccccc1F", "note": "(stereo not given)", "Potency": "17.8 µM (active)"}
{"smiles": "COc1cccc(CNc2ccc(C)c(Cl)c2)c1", "Potency": "11.2 µM (active)"}
{"smiles": "Cc1cc(C)cc(Oc2ccccc2CO)c1", "Potency": "14.1 µM (active)"}
{"smiles": "O=C(CSc1ccccc1)N1CCc2ccccc21", "Potency": "20 µM (active)"}
{"smiles": "COc1ccc(Cc2nnc(NC(=O)c3ccccc3F)s2)cc1", "Potency": "25.1 µM (active)"}
{"smiles": "CCCNC(=O)OCCC12CC3CC(CC(C3)C1)C2", "Potency": "7.08 µM (active)"}
{"smiles": "O=C(Nc1ccc(Br)cc1)N1CCCCCC1", "Potency": "25.1 µM (active)"}
